# Compound activity deposited in PubChem by National Center for Advancing Translational Sciences (NCATS).
# The sample as a whole holds a higher share of hits than the screen did.
# Tb PYK inh = T. brucei pyruvate kinase inhibition. TbPYK enzyme, Kinase-Glo Plus ATP luminescence, 45 min. Potency, µM (series often up to 76.8 µM), inactives show at the top dose activity, negative = inhibition, actives largely listed as inhibitors. 410,000 tested, 0.12% active. AID 624173; further: potency means the concentration at half of the fitted maximal effect; on the % scale 0 is the no-effect control and ±100 the full control effect; nearly all actives have a fitted effect of over 50% in size
#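 TbPYK + substrate in 50 mM TEA pH 7.2, 100 mM KCl, 10 mM MgCl2, 0.05% BSA, 0.01% Tween-20; cpd pinned; ADP 130 uM final; 45 min RT; Kinase-Glo Plus 10 min; luminescence endpoint.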
# CHX counter = counter-screen for Shiga toxin inhibitors: cycloheximide protein synthesis inhibition; cell reporter, cycloheximide protein synthesis inhibition counterscreen; max response, %; 300,000 tested, 12% active; AID 2314; in the data active means max response mostly above about 13%, no sharp cut-off; inactive means mostly below about 14%; further: read at 38.3 µM for the half of the compounds with a filed dose; 0% is about no effect
# RE007 growth inh = less growth of the S. pombe RE007 Vpr strain. S. pombe RE007 Vpr strain, BacTiter-Glo ATP luminescence, 24 h. Potency, µM (doses to about 92.2 µM), inactives show top-dose activity change, negative = less growth, usual class: inhibitors. 360,000 tested, 0.21% active. AID 651644; active means well fitted falling curve with a large enough effect; inconclusive means small, poorly fitted or top-dose-only effect; inactive means no such curve, though single readings can be large or run the other way; further: potency means the concentration at half of the fitted maximal effect; on the % scale 0 is the no-effect control and ±100 the full control effect; nearly all actives have a fitted effect of over 50% in size
#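 Fission yeast RE007 carrying one integrated HIV-1 vpr copy, seeded at OD 0.01 in PMG+AL medium with 23 nL pinned compound. Grown 24 h at 30 degrees; viability read by BacTiter-Glo luminescence after 5 min.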
# Shiga toxin inh = inhibitors of Shiga toxin in Vero cells | 290,000 tested, 9.2% active | AID 2315 | Vero cells, Shiga toxin protein synthesis inhibition reporter | inhibition, % at 38.7 µM; in the data active means inhibition mostly above about 28%, no sharp cut-off; inactive means mostly below about 43%; further: 0% is about no effect
# LmPK inhibitor = inhibitors of Leishmania mexicana pyruvate kinase; Q27686; purified LmPK, Kinase-Glo ATP luminescence, 1 h; Potency, µM (doses to about 57.5 µM), for inactives: at the highest dose activity change, negative = inhibition, usual class: inhibitors; 290,000 tested, 0.37% active; AID 1721; further: potency means the concentration at half of the fitted maximal effect; on the % scale 0 is the no-effect control and ±100 the full control effect
# Target sequence (Q27686 whole entry, looked up): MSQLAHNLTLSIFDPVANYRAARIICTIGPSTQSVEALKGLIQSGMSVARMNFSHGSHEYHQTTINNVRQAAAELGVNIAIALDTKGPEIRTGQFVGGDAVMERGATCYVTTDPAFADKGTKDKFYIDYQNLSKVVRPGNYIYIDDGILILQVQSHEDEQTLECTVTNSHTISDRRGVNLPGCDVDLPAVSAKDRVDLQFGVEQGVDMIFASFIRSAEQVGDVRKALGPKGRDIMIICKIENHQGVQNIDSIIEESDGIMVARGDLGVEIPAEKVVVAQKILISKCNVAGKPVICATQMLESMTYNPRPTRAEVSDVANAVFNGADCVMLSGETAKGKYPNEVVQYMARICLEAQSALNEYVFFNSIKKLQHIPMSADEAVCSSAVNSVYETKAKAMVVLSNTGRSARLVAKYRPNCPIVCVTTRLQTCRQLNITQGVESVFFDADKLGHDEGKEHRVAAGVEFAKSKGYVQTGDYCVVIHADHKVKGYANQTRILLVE
#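 Pyruvate kinase activity monitored as ATP production (luciferase luminescence). Conditions: 0.1 nM enzyme, 0.5 mM PEP, 0.1 mM ADP, 1 h, RT; normalized against uninhibited and no-enzyme wells.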
# Giardia FBPA inh = blocks Giardia fructose-bisphosphate aldolase activity; 290,000 tested, 0.71% active; Potency, µM (series often up to 59.6 µM), inactives show top-dose activity, negative = inhibition, actives largely listed as inhibitors; purified Giardia FBPA; further: potency means the concentration at half of the fitted maximal effect; on the % scale 0 is the no-effect control and ±100 the full control effect; nearly all actives have a fitted effect of over 55% in size
#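 40 nM FBPA preincubated 10 min at RT with compound (up to 57.5 uM final), then substrate plus GAPDH/TPI/NAD/arsenate coupling and diaphorase/resazurin added. Fluorescence read after 20 min at RT, 525/598 nm.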
# * hit, by the source's call; ? = inconclusive; · = not tested or not shown; + = active, no number; [ ] = another dose, or the depositor's remark. Unless noted, the call rests on the fitted dose curve; in most records, active means well fitted curve in the direction sought with a large enough effect; inconclusive means small, poorly fitted or top-dose-only effect, or another doubt; inactive means no such curve, though single readings can be large; an effect the other way counts as inactive or inconclusive.
SMILES,Tb PYK inh,CHX counter,RE007 growth inh,Shiga toxin inh,LmPK inhibitor,Giardia FBPA inh
CCCOc1ccc(CSc2ncn[nH]2)cc1,?,30*,-21%,68*,-2%,-17%
O=C(NCCSCc1c(F)cccc1Cl)c1ccco1,-3%,29*,?,119,6%,-12%
CC(CN1CCOCC1)OC(=O)/C=C/c1ccccc1 (configuration not stated),3%,44*,-6%,84*,0%,-2%
CCCC/C=C/[C@H](c1ccccc1)[C@H](CO)Cc1ccc([N+](=O)[O-])cc1,·,6,·,16,·,-3%
COc1ccc(OC)c(-n2c(-c3cc(-c4ccccc4)n[nH]3)n[nH]c2=S)c1,?,-2,-9%,-6,10µM*,11%
Cc1ccc(C)c(Cn2c(=O)n(CCCCC(=O)NCc3ccc4c(c3)OCO4)c(=O)c3ccccc32)c1,-3%,·,·,·,·,·
COC(=O)c1ccc(COn2nnc3ccccc32)cc1,-1%,39*,3%,97*,-18%,-1%
COc1cccc(OCc2nc3ccccc3n2CCOc2cccc(C)c2)c1,4%,·,·,·,·,·
Cc1cccc(N2C(=O)CC(Sc3nccc(C)n3)C2=O)c1 (configuration not stated),1%,-2,-13%,-5,2%,7%
CCOC(=O)c1[nH]c2ccccc2c1NC(=O)c1ccccc1OCC,2%,·,·,·,·,·
Cc1cccc2sc(NC(=O)CN(C)S(=O)(=O)c3cccs3)nc12,-1%,15,-21%,45*,1%,-9%
O=C(NNc1ccccc1[N+](=O)[O-])Nc1ccc(F)cc1,1%,13,-11%,33*,1%,-10%
Cc1cc(N)c2ccccc2[n+]1CCCCCCCCCCCCCC[n+]1c(C)cc(N)c2ccccc21,·,·,·,·,·,-15%
CC(C)OC(=O)Cc1nc2sc(-c3ccccc3)cc2c(=O)[nH]1,0%,61*,-3%,69*,6%,21%
CCCNc1ncnc2c1c(-c1ccccc1)cn2-c1ccccc1,3%,·,·,·,·,·
O=C(O)c1ccc(/C=C2\SC(=S)N(Nc3ccccc3)C2=O)cc1,-17%,24*,17%,80*,?,-7%
CCn1c(=O)c2sccc2n2c(CCC(=O)N3CCN(c4ccc(C(C)=O)cc4)CC3)nnc12,-6%,·,·,·,·,·
Cn1c(CN2CCCC2)nc2cc(NC(=O)Nc3ccccc3)ccc21,-8%,18*,2%,44,-3%,-3%
O=C(Nc1c(-c2ccccc2)nc2ncccn12)c1cc2ccccc2oc1=O,-6%,36*,0%,-18,-1%,1%
Nc1nc(CSc2ncccn2)nc(Nc2ccccc2)n1,2%,62*,0%,139*,2%,5%
CC(=O)Nc1nc(-c2ccc3c(c2)CC(C)N3C(=O)C2CC2)c(C)s1 (configuration not stated),-12%,20*,42%,65*,1%,-20%
CCOC(=O)c1c(C)[nH]c(CCC(=O)NCc2cc(Br)ccc2OC)c1C,1%,·,·,·,·,·
Cc1ccc(-c2ocnc2C(=O)Nc2ccccc2NC(=O)c2ccccn2)cc1,-1%,9,-1%,-12,-1%,13%
CC(C)(C)S(=O)(=O)c1cnc2c(-c3ccc(F)cc3)cnn2c1N,1%,2,0%,18,4%,6%
O=C(COc1cccc2c1CCNC2=O)Nc1ccc(Cl)cc1,-2%,·,-16%,·,·,·
SMILES,Tb PYK inh,CHX counter,RE007 growth inh,Shiga toxin inh,LmPK inhibitor,Giardia FBPA inh
O=C(c1cnccn1)N1CCC[C@@]2(CCN(C(c3ccccc3)c3ccccc3)C2)C1,-3%,·,·,·,·,1%
N=c1scc(-c2ccccc2)n1/N=C/c1ccco1,-13%,46*,·,72*,-6%,-16%
CCOC(=O)CC(=O)CSc1nc2c(cc1C#N)CCCCCC2,12%,-2,-13%,13,-10%,-1%
COC(=O)c1ccc2c(c1)c(C#Cc1ccccc1)c(-c1ccccc1)n2C,5%,60*,0%,+,·,-3%[89.2 µM]
COc1ccc2[nH]c(C(=O)O)c(CCC(=O)O)c2c1,-4%,-3,9%,-14,-8%,-7%
CC(C)c1cc(C(C)C)c(S(=O)(=O)Nc2cccc3cccnc23)c(C(C)C)c1,·,4,·,2,·,-21%
CCc1ccc(OCCCC(=O)Nc2cccc(C(=O)O)c2)cc1,5%,5,-5%,11,2%,18%
